Laboratory results taken from PubChem BioAssay (NCATS).
Inconclusive results are not listed. Calls of active or inactive are those of the source. The call rests on the fitted dose curve; in most records, active means well fitted curve in the direction sought with a large enough effect; inconclusive means small, poorly fitted or top-dose-only effect, or another doubt; inactive means no such curve, though single readings can be large; an effect the other way counts as inactive or inconclusive.

What was measured:
[1] = Cellular Toxicity (caspase-3) Mesangial (AID 660); conditions: mesangial cells, normalized: DMSO 0%, 100 µM tamoxifen 100%; at 91.7 µM (top of the series)
Outline: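 Human renal glomerular mesangial cells (1000/well) were treated with compounds for 16 h at 37 °C in complete medium, then caspase 3/7 activity was read by Caspase-Glo luminescence. Data were normalized to DMSO and 100 uM tamoxifen; AC50 from Hill fits.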

[2] = Cellular Toxicity (caspase-3) SK-N-SH (AID 661);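 further: 0% = DMSO basal and 100% = 10 µM staurosporine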
Outline: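 SK-N-SH human neuroblastoma cells (1500/well) were treated with compounds for 16 hr at 37 °C in complete medium; caspase 3/7 activity was read by Caspase-Glo luminescence. AC50 came from Hill fits of data normalized to DMSO and 10 uM staurosporine.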

[3] = Cellular Toxicity (caspase-3) H-4-II-E (AID 663); conditions: H-4-II-E rat hepatoma, scaled: DMSO 0%, 100 µM tamoxifen 100%; at 92.2 µM (top of the series);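 further: cells exposed to compound for 16 hr before readout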
Outline: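 Rat hepatoma H-4-II-E cells (1500/well) plated 5 hr, then exposed to compound titrations for 16 hr at 37 °C. Caspase-Glo 3/7 luminescence read after 20 min at RT; data normalized to DMSO and 100 uM tamoxifen, AC50 from Hill fits.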

[4] = Cellular Toxicity (caspase-3) Hek293 (AID 664); conditions: HEK293 caspase-3 activation, DMSO = 0%, 100 µM tamoxifen = 100%; at 92.2 µM (top of the series);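 further: cells exposed to compound for 16 h at 37 °C before readout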
Outline: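 HEK293 cells were exposed to compounds in complete medium for 16 hr at 37 °C, then caspase-3/7 activity was read by Caspase-Glo 3/7 luminescence after 20 min at room temperature. Data normalized to DMSO and 100 uM tamoxifen; AC50 from Hill fits.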

[5] = Cellular Toxicity (caspase-3) N2a (AID 665);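 further: compound exposure lasted 16 h at 37 °C before readout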
Outline: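 Mouse N2a neuroblastoma cells (1500/well) were treated with compounds for 16 h at 37 °C, then caspase-3/7 activity was read by Caspase-Glo luminescence after 1 h at room temperature. Data were normalized to DMSO and 10 uM staurosporine; AC50 from Hill fits.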

[6] = Cellular Toxicity (caspase-3) NIH 3T3 (AID 666);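 further: caspase signal read after 16 h compound exposure; 0% = DMSO basal and 100% = 100 µM tamoxifen stimulation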
Outline: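 Mouse NIH 3T3 fibroblasts (1000 cells/well) were treated with compound for 16 hr at 37°C in complete medium; caspase-3/7 activity was read by Caspase-Glo luminescence. Normalized to DMSO and 100 uM tamoxifen; AC50 from Hill fits.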

[7] = Cellular Toxicity (caspase-3) Renal Proximal Tubule (AID 667); conditions: Potency: caspase-3 activation;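 further: cells exposed to compound for 16 hours at 37 °C before detection; 0% = DMSO basal and 100% = 10 µM staurosporine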
Outline: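 Caspase 3/7 activation measured by luminescent aminoluciferin release in primary rat proximal tubule cells after 16 hr compound exposure at 37 °C. AC50 from Hill-fitted concentration-response, scaled between DMSO and 10 uM staurosporine.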

[8] = target: Cytochrome P450 3A4 (Homo sapiens) (UniProt P08684); assay: qHTS Assay for Inhibitors and Substrates of Cytochrome P450 3A4 (AID 884); further: on the % scale 0 is the no-effect control and ±100 the full control effect; nearly all actives have a fitted effect of over 50% in size
Outline: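 20 nM human CYP3A4 with 25 uM Luciferin-PPXE (at KM) in 200 mM KPO4, preincubated 10 min with compound; NADPH regeneration started a 60 min RT reaction. Luciferin detected by luminescence, normalized to 57 uM ketoconazole as full inhibition.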

[9] = Cell Viability - LYMP2-001 (AID 921);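 further: 0% = DMSO only and full inhibition = tetraoctylammonium bromide control wells; nearly all actives have a fitted effect of over 70% in size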
Outline: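 Cellular ATP loss read by luciferase luminescence after 24 h compound exposure at 37 C in complete medium. LYMP2-001 lymphoblastoid cells, 2500/well; qHTS concentration-response data fitted with Hill equation for AC50.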

[10] = MultiTox-Fluor Cytotoxicity Assay - LYMP1-001 - Dead Cells (AID 946)
Outline: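 Cytotoxicity as increased dead-cell protease fluorescence (bis-AAF-R110, 485/520 nm), read 60 min after MultiTox-Fluor reagent. Human lymphoblastoid line exposed 16 h; Hill-fitted AC50, with DMSO as 0% and 15 uM tetraoctylammonium bromide as 100%.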

[11] = MultiTox-Fluor Cytotoxicity Assay - LYMP1-001 - Live Cells (AID 947);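 further: 0% = DMSO only and full inhibition = tetraoctylammonium bromide control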
[12] = Cell Viability - LYMP1-002 - Assay at 16 hr (AID 948);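 further: 0% = DMSO alone and full effect = 92 µM tetraoctylammonium bromide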
Outline: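 ATP luminescence (CellTiter-Glo) was measured after 16 hr compound exposure at 37 C of 2500 lymphoblastoid LYMP1-002 cells per well. Concentration-response curves were fitted with the Hill equation to give AC50.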

[13] = MultiTox-Fluor Cytotoxicity Assay - LYMP1-002 - Live Cells (AID 955); further: on the % scale 0 is the no-effect control and ±100 the full control effect
Outline: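 Human lymphoblastoid LYMP1-002 cells, 2500/well in complete medium, rested 5 hr at 37 C, then exposed to compounds for 16 hr at 37 C. Live-cell protease cleavage of GF-AFC read by fluorescence (Ex/Em 405/510) after 60 min at room temperature; AC50 from Hill fits.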

[14] = MultiTox-Fluor Cytotoxicity Assay - LYMP1-002 - Dead Cells (AID 960); further: nearly all actives have a fitted effect of over 60% in size
Outline: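 Human lymphoblastoid cells (LYMP1-002), 2500/well in complete medium, were exposed to compounds for 16 hr at 37 C. Dead-cell protease activity was read as bis-AAF-R110 fluorescence (Ex/Em 485/520), normalized to DMSO and 15 uM tetraoctylammonium bromide; AC50 from Hill fits.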

[15] = MultiTox-Fluor Cytotoxicity Assay - LYMP1-003 - Dead Cells (AID 961); further: nearly all actives have a fitted effect of over 70% in size
Outline: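 Dead-cell protease release, detected as bis-AAF-R110 fluorescence at 485/520 nm, was measured in LYMP1-003 cells after 16 h compound treatment at 37 C. AC50 values came from Hill-modeled qHTS curves normalized to DMSO (0%) and 15 uM tetraoctylammonium bromide (100%).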

[16] = MultiTox-Fluor Cytotoxicity Assay - LYMP1-003 - Live Cells (AID 962);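 further: 0% = DMSO only and full loss = 92 µM tetraoctylammonium bromide; cytotoxic hits lower the live-cell protease signal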
Outline: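 LYMP1-003 human lymphoblastoid cells (2500/well) in complete medium were preincubated 5 hr at 37 C, then exposed to compounds for 16 hr at 37 C. Live-cell protease cleavage of GF-AFC read by fluorescence (Ex/Em 405/510); AC50 from Hill fits.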

[17] = Cell Viability - LYMP1-003 - Assay at 24 hr (AID 963);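 further: plate controls were DMSO only for no effect and tetraoctylammonium bromide positive control for full effect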
Outline: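 Human lymphoblastoid LYMP1-003 cells (2500/well) were rested 5 hr at 37 C, then exposed to compounds in complete medium for 24 hr at 37 C. Cellular ATP was quantified by CellTiter-Glo luminescence, and AC50 values came from Hill fits of concentration-response data.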

[18] = Cell Viability - LYMP1-003 - Assay at 40 hr (AID 964); further: on the % scale 0 is the no-effect control and ±100 the full control effect; nearly all actives have a fitted effect of over 60% in size
Outline: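 Human lymphoblastoid LYMP1-003 cells, 2500/well in complete medium, rested 5 hr at 37 C, then exposed to compounds for 40 hr at 37 C. Viability read as intracellular ATP by CellTiter-Glo luminescence; AC50 from Hill fits of concentration-response data.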

[19] = Cell Viability - LYMP2-003 (AID 965);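 further: cells exposed to compounds for 24 h before reading; 0% = DMSO only and full effect = 92 µM tetraoctylammonium bromide; nearly all actives have a fitted effect of over 50% in size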
Outline: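 CellTiter-Glo luminescence quantified ATP loss after 24 h compound treatment of LYMP2-003 lymphoblastoid cells at 37 C. Titration series were fitted with the standard Hill equation to give AC50.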

Cytochrome P450 3A4 (Homo sapiens), sequence (P08684 whole entry, looked up): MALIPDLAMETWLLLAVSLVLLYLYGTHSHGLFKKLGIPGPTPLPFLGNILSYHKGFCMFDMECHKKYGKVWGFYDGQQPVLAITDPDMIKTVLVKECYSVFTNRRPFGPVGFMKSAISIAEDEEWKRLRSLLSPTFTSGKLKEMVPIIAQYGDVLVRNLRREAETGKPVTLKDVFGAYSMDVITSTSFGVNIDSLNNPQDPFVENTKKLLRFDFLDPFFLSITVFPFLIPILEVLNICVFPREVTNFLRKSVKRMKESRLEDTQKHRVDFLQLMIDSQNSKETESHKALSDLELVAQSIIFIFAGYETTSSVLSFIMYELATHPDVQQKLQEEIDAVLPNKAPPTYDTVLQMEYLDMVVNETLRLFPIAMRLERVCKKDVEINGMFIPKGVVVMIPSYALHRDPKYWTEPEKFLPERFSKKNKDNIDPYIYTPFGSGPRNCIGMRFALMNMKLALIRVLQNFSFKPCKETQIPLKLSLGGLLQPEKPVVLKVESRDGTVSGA

Cc1cccc(C)c1
inactive: caspase-3 activation [1] -0.476% | outcome [2] | caspase-3 activation [3] 0.714% | caspase-3 activation [4] 2.59% | outcome [5] | outcome [6] | Potency [7] | Potency [8] | Potency [9] | outcome [10] | outcome [11] | outcome [12] | outcome [13] | outcome [14] | Potency [15] | Potency [16] | Potency [17] | Potency [18] | Potency [19]

CCCCCCC(=O)O
inactive: caspase-3 activation [1] -0.964% | outcome [2] | caspase-3 activation [3] 0.492% | caspase-3 activation [4] 0.189% | outcome [5] | outcome [6] | Potency [7] | Potency [8] | Potency [9] | outcome [10] | outcome [11] | outcome [12] | outcome [13] | outcome [14] | Potency [16] | Potency [17] | Potency [18] | Potency [19]

Nc1cc(S(=O)(=O)O)ccc1O
inactive: caspase-3 activation [1] 0.554% | outcome [2] | caspase-3 activation [3] -0.224% | caspase-3 activation [4] -0.175% | outcome [5] | outcome [6] | Potency [7] | Potency [8] | Potency [9] | outcome [10] | outcome [11] | outcome [12] | outcome [13] | outcome [14] | Potency [15] | Potency [16] | Potency [17] | Potency [18] | Potency [19]

O=[N+]([O-])c1ccc(Cl)cc1Cl
inactive: caspase-3 activation [1] 0.652% | outcome [2] | caspase-3 activation [3] 1.21% | caspase-3 activation [4] 1.91% | outcome [5] | outcome [6] | Potency [7] | Potency [8] | Potency [9] | outcome [10] | outcome [11] | outcome [12] | outcome [13] | outcome [14] | Potency [16] | Potency [17] | Potency [18]

CCCC=O
inactive: caspase-3 activation [1] -0.494% | outcome [2] | caspase-3 activation [3] -1.37% | caspase-3 activation [4] -2.73% | outcome [5] | outcome [6] | Potency [7] | Potency [8] | Potency [9] | outcome [10] | outcome [11] | outcome [12] | outcome [13] | outcome [14] | Potency [15] | Potency [16] | Potency [17] | Potency [18] | Potency [19]

Cc1ccc(C(=O)O)cc1
inactive: caspase-3 activation [1] -0.126% | outcome [2] | caspase-3 activation [3] 1.11% | caspase-3 activation [4] 0.649% | outcome [5] | outcome [6] | Potency [7] | Potency [8] | Potency [9] | outcome [10] | outcome [11] | outcome [12] | outcome [13] | outcome [14] | Potency [15] | Potency [16] | Potency [17] | Potency [18] | Potency [19]

C=CCCC
inactive: caspase-3 activation [1] -0.34% | outcome [2] | caspase-3 activation [3] 1.14% | caspase-3 activation [4] -1.75% | outcome [5] | outcome [6] | Potency [7] | Potency [8] | Potency [9] | outcome [10] | outcome [11] | outcome [12] | outcome [13] | outcome [14] | Potency [15] | Potency [17] | Potency [18] | Potency [19]

CC(C)(O)CCC(C)(C)O
inactive: caspase-3 activation [1] -1.06% | outcome [2] | caspase-3 activation [3] 0.513% | caspase-3 activation [4] 5.12% | outcome [5] | outcome [6] | Potency [7] | Potency [8] | Potency [9] | outcome [10] | outcome [11] | outcome [12] | outcome [13] | outcome [14] | Potency [15] | Potency [16] | Potency [17] | Potency [19]

Cc1ccc2ccccc2c1[N+](=O)[O-]
inactive: caspase-3 activation [1] 0.0968% | outcome [2] | caspase-3 activation [3] -1.44% | caspase-3 activation [4] -2.81% | outcome [5] | outcome [6] | Potency [7] | Potency [8] | Potency [9] | outcome [10] | outcome [11] | outcome [12] | outcome [13] | outcome [14] | Potency [16] | Potency [17] | Potency [18] | Potency [19]

c1ccc2c(c1)Oc1ccccc1S2
inactive: caspase-3 activation [1] -0.346% | outcome [2] | caspase-3 activation [3] -0.0621% | caspase-3 activation [4] -0.379% | outcome [5] | outcome [6] | Potency [7] | Potency [8] | Potency [9] | outcome [10] | outcome [11] | outcome [12] | outcome [13] | outcome [14] | Potency [15] | Potency [16] | Potency [17] | Potency [19]

O=[N+]([O-])c1cc(C(F)(F)F)ccc1Cl
inactive: caspase-3 activation [1] -0.64% | outcome [2] | caspase-3 activation [3] 0.0893% | caspase-3 activation [4] -0.647% | outcome [5] | outcome [6] | Potency [7] | Potency [8] | Potency [9] | outcome [10] | outcome [11] | outcome [12] | outcome [13] | outcome [14] | Potency [15] | Potency [17] | Potency [18] | Potency [19]

O=P(O)(OCc1ccccc1)OCc1ccccc1
inactive: caspase-3 activation [1] -0.354% | outcome [2] | caspase-3 activation [3] 1.06% | caspase-3 activation [4] -1.18% | outcome [5] | outcome [6] | Potency [7] | Potency [8] | Potency [9] | outcome [10] | outcome [11] | outcome [12] | outcome [13] | outcome [14] | Potency [15] | Potency [16] | Potency [17] | Potency [18] | Potency [19]

C=Cc1ccc(C=C)cc1
inactive: caspase-3 activation [1] -0.657% | outcome [2] | caspase-3 activation [3] -0.942% | caspase-3 activation [4] 0.511% | outcome [5] | outcome [6] | Potency [7] | Potency [8] | Potency [9] | outcome [10] | outcome [11] | outcome [12] | outcome [13] | outcome [14] | Potency [16] | Potency [17] | Potency [18]

CC(C)c1ccccc1
inactive: caspase-3 activation [1] -1.25% | outcome [2] | caspase-3 activation [3] 0.504% | caspase-3 activation [4] -0.725% | outcome [5] | outcome [6] | Potency [7] | Potency [8] | Potency [9] | outcome [10] | outcome [11] | outcome [12] | outcome [13] | outcome [14] | Potency [15] | Potency [17] | Potency [18] | Potency [19]

CCCCCO
inactive: caspase-3 activation [1] 1.64% | outcome [2] | caspase-3 activation [3] -0.271% | caspase-3 activation [4] -0.0419% | outcome [5] | outcome [6] | Potency [7] | Potency [8] | Potency [9] | outcome [10] | outcome [11] | outcome [12] | outcome [13] | outcome [14] | Potency [15] | Potency [16] | Potency [18] | Potency [19]
